A selection: hits, their analogues and other compounds. The true share with any hit is near 5.2%.
ALR H2O2 inh: blocks human ALR sulfhydryl oxidase activity; purified ALR, DTT oxidation, H2O2 HRP-luminol luminescence; 3.8% of 290,000 active; inhibition, % (test concentration not listed); AID 485317; P55789;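 active = mean replicate inhibition above about 79%, with every replicate also reaching it, limit read from the data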
Yeast superoxide: lowers age-related superoxide in aged yeast cells; S. cerevisiae aged cells, superoxide DHE fluorescence; active compounds read low; superoxide response (% of plate mean), % at 10 µM; 0.18% of 330,000 active; AID 2690;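 active = superoxide response under a set limit, about three screen SD below normal, cut at about 65% in these data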;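 note: yeast aged for seven days with compound at 30 °C before DHE staining; 100% = average MFI of all compound-treated wells on the plate with controls excluded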
APOBEC3A inh: inhibitors of human APOBEC3A DNA deaminase; recombinant A3A, FAM/TAMRA ssDNA deamination fluorescence; inhibition, % at 20 µM; AID 493011; P31941; 0.41% of 330,000 active;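 active = at least 40% inhibition at 20 µM here, with at most 30% in a related deaminase screen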;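 note: plate controls were A3A with DMSO for no effect and wells lacking A3A enzyme for full effect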
A3G deaminase: blocks human APOBEC3G single-stranded DNA deamination. 0.28% of 330,000 active. AID 493012. inhibition, % at 20 µM. Q9HC16. recombinant A3G, ssDNA deamination FAM/TAMRA fluorescence;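 active = inhibition of at least 40% at 20 µM, with no more than 30% in the related APOBEC3A deaminase screen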;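 note: plate controls were DMSO wells with A3G for no effect and wells lacking A3G enzyme for full effect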
CendR NRP1 mod: NRP-1/CendR interaction modulation. AID 602438. O14786. FAM-RPARPAR peptide binding to NRP-1, fluorescence polarization. inhibition, % at 25 µM. 0.85% of 360,000 active;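 active = inhibition or corrected inhibition above about 18%, plus a signal ratio from 0.5 to 1.5, limit read from the data, passing the limit was not always enough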
Target sequence (O14786 whole entry, looked up): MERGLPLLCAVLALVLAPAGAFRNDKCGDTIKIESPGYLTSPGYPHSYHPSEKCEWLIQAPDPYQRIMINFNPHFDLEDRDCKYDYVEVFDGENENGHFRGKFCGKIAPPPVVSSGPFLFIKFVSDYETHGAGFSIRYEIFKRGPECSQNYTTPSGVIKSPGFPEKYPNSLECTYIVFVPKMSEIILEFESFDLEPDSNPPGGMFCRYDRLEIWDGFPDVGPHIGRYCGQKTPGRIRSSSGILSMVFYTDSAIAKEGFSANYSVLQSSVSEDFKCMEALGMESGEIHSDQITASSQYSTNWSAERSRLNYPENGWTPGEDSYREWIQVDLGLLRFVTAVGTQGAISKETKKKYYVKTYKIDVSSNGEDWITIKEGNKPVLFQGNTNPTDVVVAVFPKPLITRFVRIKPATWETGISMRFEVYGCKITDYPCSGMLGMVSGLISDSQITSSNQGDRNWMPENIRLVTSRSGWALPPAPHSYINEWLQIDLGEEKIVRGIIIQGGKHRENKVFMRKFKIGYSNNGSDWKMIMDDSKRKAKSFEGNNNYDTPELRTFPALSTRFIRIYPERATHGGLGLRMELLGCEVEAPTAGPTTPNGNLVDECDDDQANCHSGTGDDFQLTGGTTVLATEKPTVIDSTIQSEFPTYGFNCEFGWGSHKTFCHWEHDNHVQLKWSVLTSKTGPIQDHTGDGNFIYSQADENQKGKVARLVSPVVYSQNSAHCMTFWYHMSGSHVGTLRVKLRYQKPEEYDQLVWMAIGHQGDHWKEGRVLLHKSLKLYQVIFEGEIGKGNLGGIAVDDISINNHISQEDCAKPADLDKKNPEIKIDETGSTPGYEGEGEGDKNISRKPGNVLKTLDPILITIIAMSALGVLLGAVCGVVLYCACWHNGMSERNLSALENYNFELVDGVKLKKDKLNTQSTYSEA
M18AAP inhibitor: blocks P. falciparum M18 aspartyl aminopeptidase; recombinant PfM18AAP, H-Glu-NHMec fluorogenic cleavage; inhibition, % at 7.35 µM; 1.2% of 290,000 active; AID 1822;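 active = inhibition above the campaign mean inhibition over all tested compounds plus 3 SD, cut at about 28% in these data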;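 note: 0% = plate median of test compound wells and 100% = 2 mM ZnCl2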
An asterisk follows results filed as active; . = no result given.

SMILES	ALR H2O2 inh	Yeast superoxide	APOBEC3A inh	A3G deaminase	CendR NRP1 mod	M18AAP inhibitor
CCOc1cc(C(=O)NC(C)CC)cc(OCC)c1OCC (stereo not drawn)	-13	94	-2	-3	-3	4
CCOc1ccccc1NC(=S)N1CCN(c2ccccc2)CC1	98*	96	-9	-2	-17	-3
CCOC(=O)C1CCN(C2=NC(=O)/C(=C/c3ccccc3OC)S2)CC1	-4	100	-4	-8	0	-8
O=C(/C=C/c1ccc([N+](=O)[O-])cc1)Nc1cccnc1	-9	94	-3	-2	0	5
Nc1nc(/C=C/c2cccnc2)nc(-c2ccccc2O)n1	94*	113	-3	-2	-4	0
Cc1cc(Cl)ccc1NC(=O)c1ccc2c(c1)CCN2S(C)(=O)=O	0	98	-5	-9	16*	-1
Cc1ccc(NCC(=O)N/N=C/c2cccc(Oc3ccccc3)c2)cc1	.	89	-1	-5	41*	6
CCOC(=O)CC(N)c1ccc(OC)cc1 (stereo not drawn)	0	97	-2	0	7	2
Cc1ccc(NC(=S)N2CCN(Cc3ccccc3)CC2)cc1	-5	100	-4	-10	26*	-2
Cc1ccc(S(=O)(=O)NCCOC(=O)Nc2sc(=S)n(C)c2C)cc1	51	97	-4	-4	-2	-2
O=C(NCCN1CCOCC1)c1cccc(Cl)c1	-3	69	3	1	6	-1
CCOC(=O)C1(CCc2ccccc2)CCN(C(=O)Cc2nonc2C)CC1	100*	99	1	-5	3	2
Cc1cnc(C(=O)Nc2ccc(N3CCN(C(=O)OC(C)(C)C)CC3)cc2)cn1	-18	108	-3	-5	6	2
O=C1CCN(CCc2ccccc2)CCN1[C@H](CSc1ccc(Br)cc1)c1ccccc1	.	99	-3	-11	23	.
COC(=O)[C@]12CCCCC=C1N(Cc1ccccc1)C(=O)[C@H](CC(=O)NCCCN1CCCC1=O)C2	.	.	.	.	-9	.
O=C(N/N=C/c1ccccc1)C(O)c1ccccc1 (stereo not drawn)	-10	88	-4	-8	-14	-1
CCCN(CCC)S(=O)(=O)c1ccc(C(=O)Nc2nnc(-c3cc(OC)cc(OC)c3)o2)cc1	5	119	1	2	25*	-17
COc1cc2c(cc1OC)C(C)N(C(=O)/C=C/c1cc(OC)c(OC)c(OC)c1)CC2 (stereo not drawn)	.	86	0	-8	5	9
Cc1ccc([N+](=O)[O-])cc1S(=O)(=O)Nc1ccc(N2CCOCC2)cc1	99*	117	0	-4	4	6
CCOc1ccc(CCNC(=O)c2ccc(C)c(S(=O)(=O)N3CCOCC3)c2)cc1OCC	.	.	.	.	0	.
N#Cc1ccc(OCC(O)CS(=O)(=O)c2ccc(F)cc2)cc1 (stereo not drawn)	-16	95	2	3	-3	-11
CCOc1ccccc1NC(=O)C(Sc1ccccc1)c1ccccc1 (stereo not drawn)	-5	88	7	7	27*	-2
CC1=C/C(=N\Nc2ccccc2[N+](=O)[O-])CC(C)(C)C1	98*	89	6	1	6	0
COc1ccc(-n2c(O)c(C=Nc3ccccc3)c3ccccc3c2=O)cc1	-6	99	-1	-4	13	6
Cn1c(/C(C#N)=C/Nc2ccccn2)nc2ccccc21	-1	71	-1	-3	-1	8
SMILES	ALR H2O2 inh	Yeast superoxide	APOBEC3A inh	A3G deaminase	CendR NRP1 mod	M18AAP inhibitor
CN(C)c1ccc(CN(C(=O)/C=C/c2ccco2)C2CCS(=O)(=O)C2)cc1 (stereo not drawn)	86*	127	-1	-4	-1	-8
CC(=O)CC1c2cc(F)ccc2C=C(c2ccsc2)N1c1ccc(-c2ccc(C(N)=O)cc2)cc1 (stereo not drawn)	.	.	.	.	6	.
CCC(=O)N(C)CCc1cc2c(c(OC)c1/C=N/Nc1ccc(C(=O)O)cc1)OCO2	99*	92	3	5	-15	25
CCOC(=O)c1cc2cc(OC)ccc2n1C1CCN(CCc2ccccc2)CC1	.	.	.	.	-15	.
COc1ccc(N2CCN(C(CNC(=O)C(=O)NCc3ccc4c(c3)OCO4)c3ccco3)CC2)cc1 (stereo not drawn)	-8	88	2	1	8	-5
Cc1cc(N/N=C/c2ccc(O)cc2O)nc(N2CCOCC2)n1	97*	85	1	-1	0	24
Cc1cc(=O)n(Cc2ccco2)c(=S)[nH]1	.	.	.	.	-3	.

Assay outcomes deposited in PubChem by several laboratories.
